The list is not random: actives were taken first. Their share in the collection is about 1.4%.
PV pol inh: inhibitors of poliovirus RNA polymerase binding and polymerization; P03300; poliovirus polymerase elongation, fluorescence polarization; stronger effect = lower value; % elongation, % (compound at 16.7 µg/mL); 150,000 compounds, 0.66% hits; AID 588519; in the data active = % elongation below about 90%
MbtI inh: inhibitors of Mycobacterium tuberculosis siderophore enzyme MbtI; 100,000 compounds, 0.89% hits; purified MbtI enzyme, fluorescence intensity read-out; inhibition, % (test concentration not listed); AID 493033; in the data active = inhibition mostly above about 56%, no sharp cut-off; inactive = mostly below about 77%
Target sequence (P9WFX0 whole entry, looked up): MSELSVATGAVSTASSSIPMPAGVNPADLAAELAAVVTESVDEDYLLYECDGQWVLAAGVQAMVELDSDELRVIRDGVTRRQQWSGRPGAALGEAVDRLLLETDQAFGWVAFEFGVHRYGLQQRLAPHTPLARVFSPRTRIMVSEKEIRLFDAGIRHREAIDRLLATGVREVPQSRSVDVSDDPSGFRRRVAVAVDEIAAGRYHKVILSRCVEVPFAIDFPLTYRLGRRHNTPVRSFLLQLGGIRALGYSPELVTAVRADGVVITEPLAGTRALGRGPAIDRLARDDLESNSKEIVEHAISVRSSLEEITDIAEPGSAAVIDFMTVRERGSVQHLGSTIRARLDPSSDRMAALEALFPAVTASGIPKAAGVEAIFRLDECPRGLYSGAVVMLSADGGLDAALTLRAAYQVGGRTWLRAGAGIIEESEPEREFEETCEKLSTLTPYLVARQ
AID504770: E. coli YBA685 growth inhibition, screen for V. cholerae RctB inhibitors; 130,000 compounds, 0.27% hits; E. coli YBA685 rctB-dependent plasmid, OD600 growth, 3 h; stronger effect = lower value; z-score (test concentration not listed); in the data active = z-score below about -2, passing the limit was not always enough
Mtb MenB inh: inhibitors of Mycobacterium tuberculosis MenB enzyme | MenB enzyme assay, absorbance read-out | inhibition, % (no concentration beside the values) | 100,000 compounds, 0.43% hits | AID 540299; in the data active = inhibition above about 21%, passing the limit was not always enough
Each line names hits and unclear results; the compound was inactive in the other large screens; ! = not confirmed by another sample.

Cn1c(C2CC2)n[nH]c1=S	none
CC12COC3(C(=O)Nc4ccccc4)CC1CCC32C (stereo unspecified)	Mtb MenB inh 57.9
ON=C1CCC2CC1CC/C2=N\O	none
O=C(CSc1nnc(-c2ccco2)c(-c2ccco2)n1)N1c2ccccc2Sc2ccc(Cl)cc21	Mtb MenB inh 32.6
COc1ccc(CSc2nc3ccccc3n2CCC#N)cc1F	none
CN(C)C(=S)Nc1ccc2c(c1)OCO2	MbtI inh 92
C=CCN(CC=C)C(=O)c1cccc(OC)c1	none (no result: MbtI inh)
O=C1C(O)=C(O)C(=O)C(O)=C1O	PV pol inh 97.0!
Cc1cccc(NC(=O)c2c(NC(=O)c3ccccc3)sc3c2CCC3)c1	none (no result: MbtI inh, AID504770, Mtb MenB inh)
CC1(NC(=O)c2ccc(C#N)cc2)CCS(=O)(=O)C1 (stereo unspecified)	none
CN1C(=O)C(=Cc2cn(CC(=O)O)c3ccccc23)C(=O)N(C)C1=S	MbtI inh 75
O=S(=O)(c1cccs1)N1CCCN(S(=O)(=O)c2cccs2)CC1	Mtb MenB inh 26
COc1ccccc1C(=O)CN1CCCCC1C (stereo unspecified)	none
CC1CCCC(C)N1Cn1nc2sc3ccccc3n2c1=S (stereo unspecified)	MbtI inh 98
Cn1ccccc1=S	none
CCSc1nnc(-c2cc(-c3cccs3)nc3ccccc23)o1	none
CC(C)Cc1nnc(NS(C)(=O)=O)s1	MbtI inh 95
COC(=O)c1cc(OC(=O)C23CC4CC(CC(C4)C2)C3)n(C)n1	none
N#Cc1c(=O)n(O)c2ccccc2[n+]1[O-]	AID504770 -4.3
COC(=O)N(c1ccccc1)P1(=S)OCCO1	MbtI inh 102, Mtb MenB inh 37
Cc1ccc(C(=O)c2ccc(C)c(C)c2)cc1C	none
COc1ccccc1CN(C)C(C)C(=O)NCC1CCCCC1 (stereo unspecified)	none
N=C1S/C(=C\c2ccc(-c3ccccc3F)o2)C(=O)N1c1ccc2c(c1)OCO2	none
CC(=O)NC(=O)/C(C#N)=C/N1CCOCC1	none
CSc1nc2ncc(C(=O)c3ccccc3O)cc2c(=O)[nH]1	none
CC(=O)N1CCN(C(=S)c2ccc(-c3ccc(C)cc3)o2)CC1	none
O=C1c2ccccc2-c2n[nH]c(=S)nc21	PV pol inh 76.0, AID504770 -2.6
O=C(COC(=O)c1ccccc1Cl)c1ccc(Cl)cc1	none
O=C1N=C(c2ccccc2)S/C1=C\c1cccs1	MbtI inh 100
Cc1ccc(S(=O)(=O)/C=C/C#N)cc1	MbtI inh 79, AID504770 -4.8
Cc1ccc2nc(C(C)O)[nH]c2c1 (stereo unspecified)	none
C1CCC(N2CCN(C3CCCC3)CC2)C1	Mtb MenB inh 32.3
OC(c1ccccc1)c1ccc(Cl)s1 (stereo unspecified)	none
CSc1ccc(S(=O)(=O)N(C)C)cc1	none
Cc1occc1C(=O)Nc1ccccc1Cc1ccccc1	none
CCC(C)c1ccc(C2=Nn3c(nnc3C(C)C)SC2)cc1 (stereo unspecified)	PV pol inh 74
Cc1cc2[nH]c(=O)c(=O)[nH]c2cc1S(=O)(=O)N1CCCCC1	AID504770 -2.5
CNc1ccc2cccc(O)c2n1	AID504770 -3.3
Cc1cc(C)c(C#N)c(SCC(O)COc2ccc(Cl)cc2)n1 (stereo unspecified)	none (no result: MbtI inh)
Cc1ccccc1NC(=O)c1sc2nc3c(cc2c1N)CN(Cc1ccccc1)CC3	none (no result: MbtI inh, AID504770, Mtb MenB inh)
N#CC(C(=O)COc1ccccc1)c1ccccc1 (stereo unspecified)	MbtI inh 54
Cn1c(-c2ccccc2)nc2ccccc21	none (no result: PV pol inh, MbtI inh, Mtb MenB inh)
CCN1CCN(C(=O)C2CCCN(c3nn4cc(-c5ccc(OC)cc5)nc4s3)C2)CC1 (stereo unspecified)	none
COc1cc(OC)cc(C(=O)Nc2cc(NC(=O)c3ccco3)ccc2OC)c1	Mtb MenB inh 47.9
CN(C)C(=S)Nc1nc2ccccc2s1	MbtI inh 71
NS(=O)(=O)c1ccc(Nc2nc3sc4c(c3c(=O)s2)CCCC4)cc1	none (no result: PV pol inh, MbtI inh, Mtb MenB inh)
O=c1cc(-c2ccccc2)ss1	PV pol inh 82, MbtI inh 53
O=C(/C=C(\O)c1ccccc1)C(F)(F)C(F)F	AID504770 -3.45
CSc1ccc(-c2nc3ccccc3c(=O)[nH]2)cc1	none
COC(=O)/C=C/S(=O)(=O)c1ccc(NC(C)=O)cc1	MbtI inh 67.0
O=C(/C=c1\[nH]c(=O)/c(=C\c2ccsc2)s1)c1ccco1	MbtI inh 98
COc1ccc(CCN=C=S)cc1	PV pol inh 77.0, MbtI inh 96.3
Cc1cc(Br)cc(C)c1OCCCN(C)C	PV pol inh 88.0
Oc1ccc(C(=S)N2CCOCC2)cc1	none
NC(CO)C12CC3CC(CC(C3)C1)C2 (stereo unspecified)	none (no result: Mtb MenB inh)
CC(C)Cn1c(=S)[nH]c2cc(Cl)ccc21	PV pol inh 78, MbtI inh 85
S=c1[nH]ccn1Cc1ccccc1	MbtI inh 68
O=C(O)Cc1ccc(NCc2ccc(Br)cc2)cc1	MbtI inh 66
Cc1c(C(=O)NNc2ncnc3sc4c(c23)CCCC4)oc2ccccc12	AID504770 -4.2
C/C(=N\NC(=O)c1ccn[nH]1)c1cc(O)ccc1O	MbtI inh 71
O=S1(=O)CCC(N/N=C/c2ccccc2O)C1 (stereo unspecified)	PV pol inh 20
CN(C)C(=S)NC(=O)c1ccccc1	none
COc1cccc(NC(=O)C2CC(=O)n3cnnc3S2)c1 (stereo unspecified)	MbtI inh 96 (no result: PV pol inh, Mtb MenB inh)
CCOC(=O)c1cccc2ncccc12	MbtI inh 96.0
COc1ccc(C)cc1NC(=O)COc1ccccc1F	none (no result: Mtb MenB inh)
COc1cccc(N=C2NNC(C)=C(C(=O)N(C)C)S2)c1	PV pol inh 83, MbtI inh 59
N#Cc1cc(-c2ccc(Cl)cc2)no1	AID504770 -2.5
Cc1ccc(C)c(SCC(=O)NC(C)C(c2ccccc2)N2CCOCC2)c1 (stereo unspecified)	PV pol inh 88.0 (no result: Mtb MenB inh)
COc1ccc([C@H]2NC(=O)C(=C=[N-])C(=O)[C@@H]2[n+]2ccccc2)cc1	PV pol inh 37 (no result: MbtI inh)
COC(=O)C1=C(C)NC(C)=C(C(=O)OC)C1c1ccc(C(C)C)cc1	none
O=C(NC1CC1)c1cnn(-c2ccc(Cl)cc2)c1C(F)(F)F	none (no result: PV pol inh, MbtI inh, Mtb MenB inh)
Nc1ccc2c(c1)C(=O)N(CC1CCCO1)C2=O (stereo unspecified)	none
Cc1ccc(NC(=O)CSc2nc(=O)n(Cc3ccco3)c3c2CCC3)cc1F	PV pol inh 76.0 (no result: MbtI inh, AID504770, Mtb MenB inh)
CC(=O)C1=C(c2ccc(Cl)c(Cl)c2)N(C(C)=O)n2cnnc2S1	PV pol inh 86 (no result: MbtI inh, AID504770, Mtb MenB inh)
COC(=O)CSc1ncc(C#N)c(N)n1	none
CCOC(=O)COc1ccc(C2=Nc3ccccc3NC(c3ccccc3)C2)cc1 (stereo unspecified)	none
CC12COC3(C(=O)N4CCCCC4)CC1CCC32C (stereo unspecified)	none (no result: Mtb MenB inh)
O=C(NN1C(=O)c2ccccc2C1=O)c1ccccc1	none (no result: MbtI inh)

Screening results from PubChem BioAssay.
